# PubChem BioAssay
# Results filed as inconclusive are left out. Calls of active or inactive are those of the source. Unless noted, no rule for the calls is given here.
# Assays:
# [1] = rapamycin-like changes in RPL19A-GFP expression – cell-based, S. cerevisiae, multiplex flow cytometry, primary screen (AID 1862; in the data active = percent of DMSO control GFP below about 86%;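 also: lower values mimic rapamycin by blocking the RPL19A rise seen in DMSO cells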); details: S. cerevisiae RPL19A-GFP strain, flow cytometry fluorescence, 3 h; at 10 µM; stronger effect = lower value
# [2] = TOR pathway GLN3 branch reporter MEP2-GFP changes – S. cerevisiae, multiplex flow cytometry, primary screen (AID 1867;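 active = GFP response, as percent of the DMSO control, above the screen-wide mean plus 3 SD, about 139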;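 also: median GFP channel fluorescence of barcode-gated MEP2-GFP cells measured by flow cytometry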); details: S. cerevisiae MEP2-GFP strain, 3 h, at 10 µM, stronger effect = higher value
# [3] = TOR pathway RTG branch CIT2 reporter changes – S. cerevisiae, GFP fusion, multiplex flow cytometry, primary screen (AID 1870;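 active = percent response above a set limit, the screen-wide mean plus 3 SD, cut at about 130% in these data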;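 also: barcoded CIT2-GFP strain pooled with four other GFP strains with rapamycin as positive control; median GFP fluorescence per well over plate mean of DMSO wells so 100% = DMSO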); details: S. cerevisiae CIT2-GFP expression, 3 h, at 10 µM, stronger effect = higher value
# [4] = TOR pathway LAP4-GFP level changes – S. cerevisiae, multiplex flow cytometry, primary screen (AID 1873;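 active = GFP signal, as percent of the solvent control, above the screen mean plus 3 SD, about 149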); details: S. cerevisiae LAP4-GFP expression, 3 h, at 10 µM, stronger effect = higher value
# [5] = reduced mouse 2C T cell binding to pMHC/ICAM-1 vesicles – MLPCN validation set, flow cytometry, LFA-1/ICAM-1 modulator project, pilot screen (AID 2523;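 active = response below a set limit, under 55% cells CD8-positive and vesicle-bound, and CD8 cells' 90th-percentile brightness under 279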;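 as to vesicle binding response: mean PE anti-B7-1 fluorescence of CD8+ cells relative to row control; 100% = QL9-loaded vesicles with DMSO vehicle in the same plate row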); details: 2C mouse CD8+ T cells, at 7 µM, stronger effect = lower value; double positive events: measured here: CD8+/vesicle+ event percentage
# [6] = target: Integrin beta-1 (Homo sapiens) + Integrin alpha-4 (Homo sapiens) (UniProt P13612+P05556); assay: alpha4beta1 integrin LIBS antibody binding reduction – U937 cells, HUTS-21 mAb, flow cytometry, validation set, VLA-4 allosteric modulator project, pilot screen (AID 2674;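 active = inhibition above 50%, about 3 SD of the validation set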;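 also: antibody binding induced by the VLA-4 ligand LDV present at three times its Kd; 0% = LDV ligand with antibody and no compound and 100% = antibody without LDV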); details: HUTS-21 LIBS mAb binding, at 6.7 µM, stronger effect = higher value
# Integrin beta-1 (Homo sapiens) + Integrin alpha-4 (Homo sapiens), sequence (P05556 whole entry, looked up): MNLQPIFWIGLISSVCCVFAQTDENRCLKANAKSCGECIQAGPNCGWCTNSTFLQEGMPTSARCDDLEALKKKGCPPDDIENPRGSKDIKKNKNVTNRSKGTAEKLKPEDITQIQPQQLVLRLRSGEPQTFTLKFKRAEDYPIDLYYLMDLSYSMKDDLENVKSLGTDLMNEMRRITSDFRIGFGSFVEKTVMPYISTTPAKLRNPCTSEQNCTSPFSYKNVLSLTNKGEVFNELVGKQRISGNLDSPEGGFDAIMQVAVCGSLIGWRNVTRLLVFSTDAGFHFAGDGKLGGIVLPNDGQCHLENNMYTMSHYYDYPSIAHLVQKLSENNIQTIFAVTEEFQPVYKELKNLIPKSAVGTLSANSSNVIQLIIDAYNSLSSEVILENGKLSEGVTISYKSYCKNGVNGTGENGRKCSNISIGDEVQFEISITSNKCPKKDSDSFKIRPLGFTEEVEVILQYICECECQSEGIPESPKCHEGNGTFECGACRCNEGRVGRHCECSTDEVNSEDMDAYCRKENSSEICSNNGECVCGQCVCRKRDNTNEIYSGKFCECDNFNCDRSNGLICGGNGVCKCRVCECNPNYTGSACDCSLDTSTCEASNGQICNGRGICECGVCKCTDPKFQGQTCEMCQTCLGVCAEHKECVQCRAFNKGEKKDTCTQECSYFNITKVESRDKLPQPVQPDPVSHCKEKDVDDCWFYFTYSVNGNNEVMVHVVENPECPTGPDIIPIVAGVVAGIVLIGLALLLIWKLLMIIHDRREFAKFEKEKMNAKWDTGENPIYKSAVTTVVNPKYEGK
# Integrin beta-1 (Homo sapiens) + Integrin alpha-4 (Homo sapiens), sequence (P13612 whole entry, looked up): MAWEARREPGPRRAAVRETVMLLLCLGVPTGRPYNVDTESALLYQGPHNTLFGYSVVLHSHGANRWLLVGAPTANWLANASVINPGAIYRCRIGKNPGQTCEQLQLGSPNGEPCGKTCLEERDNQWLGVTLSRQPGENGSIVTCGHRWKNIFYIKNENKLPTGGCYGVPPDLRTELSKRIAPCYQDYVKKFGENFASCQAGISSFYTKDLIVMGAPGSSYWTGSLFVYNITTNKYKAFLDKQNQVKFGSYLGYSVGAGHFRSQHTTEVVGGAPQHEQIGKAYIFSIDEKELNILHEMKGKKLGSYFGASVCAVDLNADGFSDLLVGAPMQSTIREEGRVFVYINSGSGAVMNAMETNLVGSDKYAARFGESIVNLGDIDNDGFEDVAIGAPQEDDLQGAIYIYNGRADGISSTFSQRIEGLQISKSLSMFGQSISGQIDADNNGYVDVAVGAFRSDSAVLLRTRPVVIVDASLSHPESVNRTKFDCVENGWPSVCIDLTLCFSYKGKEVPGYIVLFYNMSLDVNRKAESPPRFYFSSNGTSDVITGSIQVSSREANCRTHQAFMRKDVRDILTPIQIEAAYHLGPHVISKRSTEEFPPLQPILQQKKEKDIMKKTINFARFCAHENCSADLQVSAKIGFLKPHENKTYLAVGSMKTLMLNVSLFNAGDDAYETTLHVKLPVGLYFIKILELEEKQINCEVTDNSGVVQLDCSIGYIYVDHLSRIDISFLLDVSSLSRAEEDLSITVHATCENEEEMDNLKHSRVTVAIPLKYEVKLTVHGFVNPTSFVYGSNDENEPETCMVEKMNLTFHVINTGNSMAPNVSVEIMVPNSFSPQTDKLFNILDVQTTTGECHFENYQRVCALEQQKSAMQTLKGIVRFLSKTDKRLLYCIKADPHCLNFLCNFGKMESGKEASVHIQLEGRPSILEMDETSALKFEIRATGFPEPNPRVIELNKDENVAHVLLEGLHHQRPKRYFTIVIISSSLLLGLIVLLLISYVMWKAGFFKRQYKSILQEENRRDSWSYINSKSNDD
# [7] = calorie-restriction mimetic ROS inhibitors, yeast – validation compound set, pilot screen (AID 2706;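 active = superoxide response below 65% of plate, a cut near 3 SD across the whole screen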;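 also: yeast exposed to compound for one week at 30 degrees C before staining; 100% = mean of all compound wells on the same plate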); details: S. cerevisiae aging, superoxide DHE fluorescence; at 10 µM; stronger effect = lower value
# [8] = target: Beta-adrenergic receptor kinase 1 (Homo sapiens) (UniProt P25098); assay: GRK2 binders displacing RNA aptamer, biochemical, validation, human GRK2, bead flow cytometry (AID 488806;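 active = aptamer binding inhibition above 30%, about 3 SD of noise from non-fluorescent compounds; inactive = inhibition at or below 30%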); details: bead-bound GRK2, FAM-aptamer displacement, at 10 µM, stronger effect = higher value
# Beta-adrenergic receptor kinase 1 (Homo sapiens), sequence (P25098 whole entry, looked up): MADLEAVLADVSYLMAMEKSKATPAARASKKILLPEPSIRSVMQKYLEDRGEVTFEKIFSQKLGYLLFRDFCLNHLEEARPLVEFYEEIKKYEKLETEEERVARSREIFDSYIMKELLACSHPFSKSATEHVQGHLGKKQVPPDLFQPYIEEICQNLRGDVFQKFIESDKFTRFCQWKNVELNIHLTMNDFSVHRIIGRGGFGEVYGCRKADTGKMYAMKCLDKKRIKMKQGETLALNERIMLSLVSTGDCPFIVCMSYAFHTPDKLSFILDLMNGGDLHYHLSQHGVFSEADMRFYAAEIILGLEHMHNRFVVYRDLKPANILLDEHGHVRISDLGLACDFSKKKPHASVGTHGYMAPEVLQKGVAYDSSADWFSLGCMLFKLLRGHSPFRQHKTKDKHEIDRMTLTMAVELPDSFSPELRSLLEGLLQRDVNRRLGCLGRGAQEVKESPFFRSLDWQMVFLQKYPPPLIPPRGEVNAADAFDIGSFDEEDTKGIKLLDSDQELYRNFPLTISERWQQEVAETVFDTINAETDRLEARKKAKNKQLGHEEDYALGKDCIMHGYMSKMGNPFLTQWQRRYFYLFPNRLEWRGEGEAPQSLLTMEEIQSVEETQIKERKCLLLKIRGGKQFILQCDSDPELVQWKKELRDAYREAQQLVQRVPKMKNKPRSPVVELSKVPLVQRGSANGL
# [9] = target: AP-2 complex subunit beta (Homo sapiens) (UniProt P63010); assay: beta-arrestin/AP2 interaction blockers – biochemical, validation set, GST-AP2 beads, flow cytometry, pilot screen (AID 504541;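 active = inhibition above 54%, about 3 SD of non-fluorescent compounds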;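 also: AP2 carries R879A mutation and is captured from E. coli lysate; bead-bound FITC arrestin peptide fluorescence measuring arrestin peptide binding to AP2; 0% = DMSO wells and 100% = excess unlabeled arrestin peptide control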); details: FITC arrestin peptide, at 10 µM, stronger effect = higher value
# [10] = cytosolic pH regulators acting via V-ATPase – S. cerevisiae, pHLuorin, HTS validation (AID 504600; in the data active = response above about 15%;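 also: plate controls were DMSO for no effect and reference compound for full effect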); details: V-ATPase proton transport, at 10 µM, stronger effect = higher value
# [11] = test system: anti-desmoglein-3 scFv antibody binding to human DSG3; assay: blockers of pathogenic pemphigus antibody–desmoglein-3 binding – biochemical, validation compound set, bead-based, flow cytometry, pilot screen (AID 588368;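 active = binding below the plate cutoff, the plate median minus 3 SD, with a reading above zero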;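 also: signal is the median channel fluorescence of bead-bound GFP antibody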); details: Protein G beads, DSG3-Fc, scFv-GFP binding, at 10 µM, stronger effect = lower value
# [12] = test system: Botulinum neurotoxin type F light chain protease (Clostridium botulinum); assay: Clostridium botulinum type F light chain protease inhibitors, microsphere substrate cleavage, validation (AID 588459); details: multiplex microsphere protease substrate cleavage assay, flow cytometry; at 10 µM; stronger effect = higher value
# [13] = target: Botulinum neurotoxin type A (Clostridium botulinum) (UniProt P0DPI0); assay: BoNT/A light chain protease inhibitors, biochemical, multiplex microsphere flow cytometry, validation set (AID 588460); details: at 10 µM, stronger effect = higher value
# Botulinum neurotoxin type A (Clostridium botulinum), sequence (P0DPI0 whole entry, looked up): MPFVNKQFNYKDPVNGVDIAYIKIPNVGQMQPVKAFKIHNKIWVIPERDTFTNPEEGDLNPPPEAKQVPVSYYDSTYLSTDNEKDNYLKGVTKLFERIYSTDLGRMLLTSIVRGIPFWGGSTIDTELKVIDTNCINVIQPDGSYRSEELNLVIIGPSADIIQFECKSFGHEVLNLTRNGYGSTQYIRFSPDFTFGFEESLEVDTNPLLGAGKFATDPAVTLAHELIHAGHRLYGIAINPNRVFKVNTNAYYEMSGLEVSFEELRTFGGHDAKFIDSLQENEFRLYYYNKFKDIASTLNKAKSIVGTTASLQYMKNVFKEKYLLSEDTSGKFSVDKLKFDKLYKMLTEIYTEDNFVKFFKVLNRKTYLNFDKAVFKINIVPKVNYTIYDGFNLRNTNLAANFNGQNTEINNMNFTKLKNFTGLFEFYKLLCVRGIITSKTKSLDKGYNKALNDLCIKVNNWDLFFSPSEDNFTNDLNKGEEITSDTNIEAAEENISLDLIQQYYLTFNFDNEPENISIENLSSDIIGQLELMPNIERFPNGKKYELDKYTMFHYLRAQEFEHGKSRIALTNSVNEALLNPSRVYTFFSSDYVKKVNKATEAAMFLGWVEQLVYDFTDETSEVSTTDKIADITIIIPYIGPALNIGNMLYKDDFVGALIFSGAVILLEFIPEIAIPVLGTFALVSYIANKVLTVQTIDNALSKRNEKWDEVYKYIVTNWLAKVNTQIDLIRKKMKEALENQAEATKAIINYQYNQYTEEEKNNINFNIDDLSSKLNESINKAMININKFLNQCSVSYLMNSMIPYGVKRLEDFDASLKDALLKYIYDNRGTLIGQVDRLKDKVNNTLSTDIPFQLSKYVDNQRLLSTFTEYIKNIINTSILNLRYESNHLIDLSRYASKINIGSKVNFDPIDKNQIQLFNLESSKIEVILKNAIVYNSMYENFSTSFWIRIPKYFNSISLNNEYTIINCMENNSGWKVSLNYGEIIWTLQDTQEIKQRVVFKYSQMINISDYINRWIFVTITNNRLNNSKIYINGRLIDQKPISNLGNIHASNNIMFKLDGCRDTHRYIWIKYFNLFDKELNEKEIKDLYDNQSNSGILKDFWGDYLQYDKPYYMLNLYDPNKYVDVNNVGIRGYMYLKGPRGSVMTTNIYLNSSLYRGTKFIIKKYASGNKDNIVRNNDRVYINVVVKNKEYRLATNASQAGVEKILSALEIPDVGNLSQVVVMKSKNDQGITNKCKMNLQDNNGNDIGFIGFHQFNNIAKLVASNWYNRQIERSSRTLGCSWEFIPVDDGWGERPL
# [14] = target: Lethal factor (Bacillus anthracis) (UniProt P15917); assay: Bacillus anthracis lethal factor inhibition, microsphere flow cytometry protease assay, validation at 10 µM (AID 588461); details: multiplex microsphere protease cleavage assay, stronger effect = higher value
# Lethal factor (Bacillus anthracis), sequence (P15917 whole entry, looked up): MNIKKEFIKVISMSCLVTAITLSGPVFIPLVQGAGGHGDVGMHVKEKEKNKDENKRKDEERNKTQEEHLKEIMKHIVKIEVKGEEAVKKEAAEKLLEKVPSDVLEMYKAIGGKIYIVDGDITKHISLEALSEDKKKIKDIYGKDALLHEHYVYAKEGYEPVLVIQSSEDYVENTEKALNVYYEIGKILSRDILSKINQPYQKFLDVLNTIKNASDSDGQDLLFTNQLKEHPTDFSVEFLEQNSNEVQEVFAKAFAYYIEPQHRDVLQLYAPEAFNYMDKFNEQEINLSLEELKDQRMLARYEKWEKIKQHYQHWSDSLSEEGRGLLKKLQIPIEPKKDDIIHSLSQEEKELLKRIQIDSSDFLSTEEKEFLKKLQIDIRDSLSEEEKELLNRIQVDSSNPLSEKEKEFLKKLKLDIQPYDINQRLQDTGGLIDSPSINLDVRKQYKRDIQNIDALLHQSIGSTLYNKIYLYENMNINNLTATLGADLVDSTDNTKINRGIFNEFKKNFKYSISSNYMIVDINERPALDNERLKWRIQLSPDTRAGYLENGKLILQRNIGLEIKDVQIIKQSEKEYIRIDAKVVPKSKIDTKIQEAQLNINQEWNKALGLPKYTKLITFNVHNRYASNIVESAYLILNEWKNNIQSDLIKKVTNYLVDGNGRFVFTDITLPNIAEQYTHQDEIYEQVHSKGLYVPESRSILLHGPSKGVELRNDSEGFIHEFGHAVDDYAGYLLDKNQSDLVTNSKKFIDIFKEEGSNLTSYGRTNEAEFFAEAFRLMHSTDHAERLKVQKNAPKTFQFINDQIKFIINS
# [15] = target: ATP-binding cassette sub-family B member 6 (Homo sapiens) (UniProt Q9NP58); assay: blockers of ABCB6-driven porphyrin uptake – K562-ABCB6 cells, flow cytometry, validation set, pilot screen (AID 588550;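 active = inhibition above the screen-wide mean plus 3 SD, about 51%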;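 also: 0% = DMSO wells and 100% = benzethonium chloride 70 µM positive control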); details: K562-ABCB6 porphyrin accumulation, 1 h, at 10 µM, stronger effect = higher value
# [16] = AML differentiation inducers, ER-HoxA9 marrow cells – cell-based, GFP/MAC1 double positive, flow cytometry, validation set, primary screen (AID 588685;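 active = differentiation response of at least 50%, scaled between solvent and reference control, from cells with both markers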;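 also: compound exposure lasts four days before antibody staining and flow analysis; 0% = DMSO wells and 100% = 5 µM fulvestrant positive control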); details: stronger effect = higher value
# [17] = Nile Red efflux blockade in pump-expressing yeast – validation compound set, multiplex, phenotypic, pilot screen (AID 588506;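 active = efflux inhibition above 0.42, the validation set average plus 4 SD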;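 also: Nile Red retained in cells so higher fluorescence means more efflux inhibition; 0 = negative control wells and 1 = enniatin B 25 µM full block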); details: S. cerevisiae pump-expressing triplex, Nile Red efflux flow cytometry; at 10 µM; stronger effect = higher value
SMILES,percent of DMSO control GFP [1],GFP response vs DMSO [2],percent response of DMSO control [3],GFP response vs DMSO [4],double positive events [5] [%],vesicle binding response [5],inhibition [6],superoxide response (% of plate) [7],aptamer binding inhibition [8],inhibition [9],response [10],binding (% of control) [11],inhibition [12],inhibition [13],inhibition [14],inhibition [15],differentiation response [16],efflux inhibition (fraction of control) [17]
C[C@@H]1O[C@@H](O[C@H]2C[C@@H](O)[C@]3(CO)[C@H]4[C@H](O)C[C@]5(C)[C@@H](C6=CC(=O)OC6)CC[C@]5(O)[C@@H]4CC[C@]3(O)C2)[C@H](O)[C@H](O)[C@H]1O,108% (inactive),104% (inactive),102% (inactive),107% (inactive),69,183% (inactive),1.44% (inactive),103% (inactive),7% (inactive),-1.72% (inactive),0.97% (inactive),101% (inactive),0.6% (inactive),-0.5% (inactive),0.4% (inactive),4% (inactive),1.91% (inactive),
Cc1ccc(/C=C2/C(=O)NC(=O)N(C)C2=O)cc1,97.4% (inactive),96.9% (inactive),95.9% (inactive),97.4% (inactive),53.7,135% (inactive),20.3% (inactive),101% (inactive),5% (inactive),-0.14% (inactive),-4.11% (inactive),97.8% (inactive),0.6% (inactive),1.8% (inactive),6.7% (inactive),6% (inactive),-0.2% (inactive),0.22 (inactive)
COc1ccc(OC)c(C(O)C(C)N)c1 (stereo not given),103% (inactive),94.1% (inactive),95.4% (inactive),87.4% (inactive),59.9,41.1% (inactive),7.85% (inactive),,0% (inactive),-0.56% (inactive),1.5% (inactive),105% (inactive),2.2% (inactive),1.1% (inactive),3.1% (inactive),10% (inactive),24.7% (inactive),0.61 (active)
O=C(O)CCCc1ccc(N(CCCl)CCCl)cc1,101% (inactive),103% (inactive),98.8% (inactive),97.4% (inactive),63.4,148% (inactive),23.1% (inactive),93.9% (inactive),4% (inactive),1.29% (inactive),-5.67% (inactive),105% (inactive),-4% (inactive),-2.1% (inactive),-3.4% (inactive),8% (inactive),17.6% (inactive),0.48 (active)
CN[C@H](C)[C@H](O)c1ccccc1,90.2% (inactive),131% (inactive),102% (inactive),87.5% (inactive),53.3,176% (inactive),8.4% (inactive),97.6% (inactive),4% (inactive),39.6% (inactive),-4.76% (inactive),102% (inactive),,,,5% (inactive),-0.82% (inactive),0.27 (inactive)
